Reference: ChEMBL document CHEMBL3988442, “University of Dundee, Small-Polar-MMV Screening Library” (2021)
For some of these results: Measured potencies and affinities stand elsewhere.

Key:
Design in all cases: scale not given: direction of the effect not stated beside the values
[1] = target: Protein translocase subunit SecA (Escherichia coli (strain K12)) (UniProt P10408); assay: Assay to Identify E. coli SecA ATPase Inhibitors; format: functional; conditions: 30 µM
[2] = target: T1, Ubiquitin-activating enzyme e1, putative (Leishmania donovani (strain BPK282A1)) (UniProt E9BSI1); assay: Leishmania donovani Ubiquitin Activating Enzyme (LdE1); format: functional; conditions: 30 µM
T1 sequence (whole entry): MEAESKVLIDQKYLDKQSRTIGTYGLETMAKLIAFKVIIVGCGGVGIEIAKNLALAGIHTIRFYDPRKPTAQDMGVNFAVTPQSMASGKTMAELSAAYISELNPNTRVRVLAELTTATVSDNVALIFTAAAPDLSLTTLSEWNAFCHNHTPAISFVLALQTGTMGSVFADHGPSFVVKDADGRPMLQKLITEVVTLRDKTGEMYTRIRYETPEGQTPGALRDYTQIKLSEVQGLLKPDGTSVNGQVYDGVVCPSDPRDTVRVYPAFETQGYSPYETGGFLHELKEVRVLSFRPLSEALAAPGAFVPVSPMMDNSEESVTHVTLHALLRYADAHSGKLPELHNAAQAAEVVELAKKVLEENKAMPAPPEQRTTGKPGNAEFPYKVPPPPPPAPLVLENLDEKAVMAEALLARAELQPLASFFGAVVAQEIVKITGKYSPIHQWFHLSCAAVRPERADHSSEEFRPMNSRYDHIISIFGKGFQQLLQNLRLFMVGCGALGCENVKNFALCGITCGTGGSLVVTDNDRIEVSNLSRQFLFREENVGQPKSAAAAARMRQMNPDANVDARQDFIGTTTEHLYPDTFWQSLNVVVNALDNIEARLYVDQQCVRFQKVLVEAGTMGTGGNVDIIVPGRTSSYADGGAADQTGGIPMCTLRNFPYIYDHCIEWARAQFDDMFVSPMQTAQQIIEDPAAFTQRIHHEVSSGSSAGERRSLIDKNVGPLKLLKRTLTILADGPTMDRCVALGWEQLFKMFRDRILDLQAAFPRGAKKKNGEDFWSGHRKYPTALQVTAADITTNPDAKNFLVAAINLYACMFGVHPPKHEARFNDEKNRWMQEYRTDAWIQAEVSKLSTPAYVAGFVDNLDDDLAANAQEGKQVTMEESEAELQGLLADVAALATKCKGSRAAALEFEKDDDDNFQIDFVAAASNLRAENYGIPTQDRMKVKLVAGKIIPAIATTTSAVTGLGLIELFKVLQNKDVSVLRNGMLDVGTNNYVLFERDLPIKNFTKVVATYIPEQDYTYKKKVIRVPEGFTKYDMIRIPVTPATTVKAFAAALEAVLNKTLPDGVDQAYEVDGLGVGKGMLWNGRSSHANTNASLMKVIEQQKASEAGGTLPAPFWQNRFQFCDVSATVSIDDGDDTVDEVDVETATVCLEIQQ

[3] = target: AMP-activated protein kinase, AMPK (Homo sapiens) (UniProt P54646+O43741+P54619+Q9UGJ0+Q9Y478+Q13131+Q9UGI9); assay: AMP-dependent Kinase enzyme assay. An in vitro enzyme assay that detects ADP turnover that is directly proportional to AMPK activity. This uses naive AMPK that is activated during the assay with MK-8722; format: functional; conditions: 30 µM
[4] = target: Sialic acid-binding Ig-like lectin 9 (Homo sapiens) (UniProt Q9Y336); assay: Hs-Siglec9 ALPHAscreen SOP 20170721; conditions: 10 µM
[5] = test system: Trypanosoma cruzi; assay: Trypanosoma cruzi phosphomannomutase and mannose-1-phosphate guanylyltransferase assay; format: functional; conditions: 10 µM
[6] = target: T2, Arginase-2, mitochondrial (Homo sapiens) (UniProt P78540); assay: in vitro enzyme assay to detect the production of urea directly proportional to the activity of Arginase II; format: functional; conditions: 33.3 µM; also: in the data most compounds retested in dose-response had high values
T2 sequence (whole entry): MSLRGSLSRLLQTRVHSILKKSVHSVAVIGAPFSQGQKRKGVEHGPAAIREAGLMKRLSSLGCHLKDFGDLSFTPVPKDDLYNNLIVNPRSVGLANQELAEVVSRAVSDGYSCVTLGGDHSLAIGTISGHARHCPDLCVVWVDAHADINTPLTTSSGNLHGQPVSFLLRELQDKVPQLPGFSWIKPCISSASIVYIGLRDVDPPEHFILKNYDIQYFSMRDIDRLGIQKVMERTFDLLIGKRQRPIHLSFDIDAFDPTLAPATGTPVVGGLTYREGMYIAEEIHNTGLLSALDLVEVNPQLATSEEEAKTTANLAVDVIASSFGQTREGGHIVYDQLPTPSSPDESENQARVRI

[7] = target: T3, Proteasome subunit beta (Trypanosoma cruzi) (UniProt O96673); assay: Trypanosoma cruzi proteasome chymotrypsin-like activity (TcProtChymo) assay.; also: in the data most compounds retested in dose-response had high values; format: functional; conditions: 9.37 µM
T3 sequence (whole entry): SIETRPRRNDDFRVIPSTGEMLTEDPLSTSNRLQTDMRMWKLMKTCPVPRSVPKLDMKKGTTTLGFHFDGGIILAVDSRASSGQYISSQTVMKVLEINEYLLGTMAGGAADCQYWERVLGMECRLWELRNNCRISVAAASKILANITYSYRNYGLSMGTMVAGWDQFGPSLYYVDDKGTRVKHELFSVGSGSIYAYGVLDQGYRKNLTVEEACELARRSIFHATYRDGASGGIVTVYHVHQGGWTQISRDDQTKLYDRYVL

[8] = species: Homo sapiens; assay: To identify inhibition of the IFN signalling (Jak-Stat) pathway via expression of an eGFP reporter gene under the control of an IFN-stimulated response element (ISRE) containing MxA promoter.; format: functional; conditions: 30 µM
[9] = target: T4, Tyrosyl-tRNA synthetase, putative (Trypanosoma cruzi (strain CL Brener)) (UniProt Q4DSP6); assay: Trypanosoma cruzi tyrosyl tRNA synthetase (TcYRS) _High Tyrosine SOP; format: functional; conditions: 30 µM; also: in the data most compounds retested in dose-response had high values
T4 sequence (whole entry): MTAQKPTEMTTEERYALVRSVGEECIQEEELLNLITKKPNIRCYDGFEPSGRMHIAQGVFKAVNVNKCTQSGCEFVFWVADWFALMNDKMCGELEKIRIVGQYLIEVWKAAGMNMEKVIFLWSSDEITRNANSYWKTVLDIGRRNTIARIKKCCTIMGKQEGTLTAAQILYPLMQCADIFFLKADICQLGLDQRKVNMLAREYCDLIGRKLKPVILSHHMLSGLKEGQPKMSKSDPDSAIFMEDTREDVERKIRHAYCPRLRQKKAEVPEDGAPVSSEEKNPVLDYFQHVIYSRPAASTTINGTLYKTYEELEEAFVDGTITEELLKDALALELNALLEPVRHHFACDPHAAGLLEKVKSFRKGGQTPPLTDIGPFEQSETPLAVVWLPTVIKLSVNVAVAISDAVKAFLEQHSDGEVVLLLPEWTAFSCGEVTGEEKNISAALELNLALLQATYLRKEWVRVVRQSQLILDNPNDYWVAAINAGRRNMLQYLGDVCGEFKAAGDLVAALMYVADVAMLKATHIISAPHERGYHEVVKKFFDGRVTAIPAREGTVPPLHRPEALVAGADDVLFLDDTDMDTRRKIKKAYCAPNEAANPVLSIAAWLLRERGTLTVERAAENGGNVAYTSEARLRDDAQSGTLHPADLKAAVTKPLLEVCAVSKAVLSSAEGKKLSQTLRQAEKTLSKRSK

[10] = target: T4, Tyrosyl-tRNA synthetase, putative (Trypanosoma cruzi (strain CL Brener)); assay: Trypanosoma cruzi tyrosyl tRNA synthetase (TcYRS) SOP; format: functional; conditions: 30 µM
[11] = target: Chromo domain-containing protein 1 (Saccharomyces cerevisiae (strain ATCC 204508 / S288c) (Baker's yeast)) (UniProt P32657); assay: ScCHD-1 Enzyme Inhibition Assay; format: functional; conditions: 30 µM; also: in the data most compounds retested in dose-response had high values
Chain of Chromo domain-containing protein 1 (Saccharomyces cerevisiae (strain ATCC 204508 / S288c) (Baker's yeast)) (P32657 whole entry, the tested form may be a part): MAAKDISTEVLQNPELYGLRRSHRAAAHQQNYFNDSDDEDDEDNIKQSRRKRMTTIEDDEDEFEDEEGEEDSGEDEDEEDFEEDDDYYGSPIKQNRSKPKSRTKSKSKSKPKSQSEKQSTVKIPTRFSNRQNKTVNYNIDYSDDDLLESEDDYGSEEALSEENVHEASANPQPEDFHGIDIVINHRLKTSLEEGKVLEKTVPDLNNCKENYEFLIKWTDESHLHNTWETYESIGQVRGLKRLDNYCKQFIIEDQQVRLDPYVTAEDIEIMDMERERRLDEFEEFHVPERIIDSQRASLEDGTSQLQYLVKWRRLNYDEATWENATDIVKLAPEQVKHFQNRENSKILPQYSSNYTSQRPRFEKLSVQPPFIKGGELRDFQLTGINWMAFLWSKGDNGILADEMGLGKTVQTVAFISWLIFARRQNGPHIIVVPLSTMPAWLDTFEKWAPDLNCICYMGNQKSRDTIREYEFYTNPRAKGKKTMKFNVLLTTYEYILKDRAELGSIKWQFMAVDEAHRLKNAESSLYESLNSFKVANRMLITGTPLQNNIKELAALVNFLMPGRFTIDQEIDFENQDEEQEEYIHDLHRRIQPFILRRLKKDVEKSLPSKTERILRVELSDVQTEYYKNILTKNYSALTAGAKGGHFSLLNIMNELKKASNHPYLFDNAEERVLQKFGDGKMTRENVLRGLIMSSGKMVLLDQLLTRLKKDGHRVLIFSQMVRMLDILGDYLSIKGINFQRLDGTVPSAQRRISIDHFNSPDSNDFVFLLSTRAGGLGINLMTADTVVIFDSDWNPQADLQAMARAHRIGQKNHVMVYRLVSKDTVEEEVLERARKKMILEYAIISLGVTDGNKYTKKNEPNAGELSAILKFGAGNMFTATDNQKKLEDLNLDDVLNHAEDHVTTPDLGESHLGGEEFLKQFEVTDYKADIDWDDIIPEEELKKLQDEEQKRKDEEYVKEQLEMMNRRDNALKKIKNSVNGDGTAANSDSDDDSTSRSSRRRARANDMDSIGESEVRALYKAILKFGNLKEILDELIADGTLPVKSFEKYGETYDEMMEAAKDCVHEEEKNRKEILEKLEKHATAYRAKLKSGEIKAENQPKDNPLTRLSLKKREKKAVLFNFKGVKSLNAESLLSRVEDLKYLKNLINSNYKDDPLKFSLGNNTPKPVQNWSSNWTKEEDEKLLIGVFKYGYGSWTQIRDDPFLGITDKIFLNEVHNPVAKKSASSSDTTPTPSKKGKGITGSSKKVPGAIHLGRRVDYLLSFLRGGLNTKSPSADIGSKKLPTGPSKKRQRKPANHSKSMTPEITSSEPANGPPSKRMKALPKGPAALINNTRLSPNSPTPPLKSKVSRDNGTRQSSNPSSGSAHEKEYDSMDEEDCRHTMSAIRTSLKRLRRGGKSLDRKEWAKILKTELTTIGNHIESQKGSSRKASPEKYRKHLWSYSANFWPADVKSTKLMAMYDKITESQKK

Chain of Sialic acid-binding Ig-like lectin 9 (Homo sapiens) (Q9Y336 whole entry): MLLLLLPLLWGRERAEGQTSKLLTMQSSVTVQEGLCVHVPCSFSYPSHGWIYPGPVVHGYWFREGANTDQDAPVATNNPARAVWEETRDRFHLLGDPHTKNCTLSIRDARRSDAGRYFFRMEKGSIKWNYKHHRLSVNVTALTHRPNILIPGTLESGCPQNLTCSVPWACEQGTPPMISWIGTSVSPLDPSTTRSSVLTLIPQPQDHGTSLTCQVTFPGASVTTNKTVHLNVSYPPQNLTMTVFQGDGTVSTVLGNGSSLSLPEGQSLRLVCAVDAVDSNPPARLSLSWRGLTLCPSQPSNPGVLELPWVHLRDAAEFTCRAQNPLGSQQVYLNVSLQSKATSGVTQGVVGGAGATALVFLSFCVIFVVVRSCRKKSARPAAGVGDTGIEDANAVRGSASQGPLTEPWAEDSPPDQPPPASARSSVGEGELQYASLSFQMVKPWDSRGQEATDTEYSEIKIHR
Chain of Protein translocase subunit SecA (Escherichia coli (strain K12)) (P10408 whole entry): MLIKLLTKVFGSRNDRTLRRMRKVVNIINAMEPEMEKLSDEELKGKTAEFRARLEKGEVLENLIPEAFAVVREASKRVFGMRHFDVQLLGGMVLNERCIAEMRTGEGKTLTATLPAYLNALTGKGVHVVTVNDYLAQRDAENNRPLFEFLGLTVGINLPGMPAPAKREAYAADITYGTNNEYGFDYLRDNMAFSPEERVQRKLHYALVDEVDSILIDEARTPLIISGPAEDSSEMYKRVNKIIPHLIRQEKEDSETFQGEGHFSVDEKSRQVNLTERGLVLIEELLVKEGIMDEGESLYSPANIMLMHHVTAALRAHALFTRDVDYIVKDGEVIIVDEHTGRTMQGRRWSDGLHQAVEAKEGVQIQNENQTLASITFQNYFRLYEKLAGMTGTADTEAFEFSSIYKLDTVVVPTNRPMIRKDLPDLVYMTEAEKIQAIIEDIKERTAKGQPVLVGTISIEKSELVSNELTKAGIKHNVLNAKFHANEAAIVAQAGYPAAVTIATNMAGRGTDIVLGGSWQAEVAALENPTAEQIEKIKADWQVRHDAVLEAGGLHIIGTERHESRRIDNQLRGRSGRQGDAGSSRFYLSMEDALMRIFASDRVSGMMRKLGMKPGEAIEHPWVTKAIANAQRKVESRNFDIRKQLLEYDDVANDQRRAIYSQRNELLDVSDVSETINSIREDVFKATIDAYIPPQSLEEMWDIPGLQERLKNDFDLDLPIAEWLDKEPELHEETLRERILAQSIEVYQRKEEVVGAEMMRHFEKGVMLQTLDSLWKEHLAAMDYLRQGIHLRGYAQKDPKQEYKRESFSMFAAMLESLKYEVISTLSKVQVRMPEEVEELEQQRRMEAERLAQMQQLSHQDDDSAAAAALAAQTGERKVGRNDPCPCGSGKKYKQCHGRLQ

| Structure (SMILES) | Percent Effect [1] [%] | Percent Effect [2] [%] | Percent Effect [3] [%] | Percent Effect [4] [%] | Percent Effect [5] [%] | Percent Effect [6] [%] | Percent Effect [7] [%] | Percent Effect [8] [%] | Percent Effect [9] [%] | Percent Effect [10] [%] | Percent Effect [11] [%] |
| --- | --- | --- | --- | --- | --- | --- | --- | --- | --- | --- | --- |
| CCOC(=O)N1CCN(c2nc(NC)c3ccccc3n2)CC1 | -3.25 | 4 | -1.05 | 9.22 | 4.52 | -5.46 | 6.1 | 3.01 | 1.06 | 5.13 | -1.69 |
| CN(Cc1ccc(F)cc1)C(=O)CN1CCCC(Cn2cncn2)C1 (stereo not drawn) | -2.63 | 2.53 | 1.84 | 7.47 | 3.49 | 1.52 | -6.8 | -5.05 | 7.39 | 3.8 | -2.65 |
| CCn1nccc1CNC(=O)C1CCCC1 | 0.221 | 10.4 | 2.62 | 4.33 | -7.38 | 1.38 | 9.65 | -1.06 | 5.38 | 16.1 | -0.569 |
| CNS(=O)(=O)c1ccc(C(=O)NCCc2ccccn2)cc1 | -1.2 | 13.2 | -0.141 | 1.24 | -0.28 | -5.4 | 10.2 | -22.9 | 7.39 | 16.1 | -7.59 |
| CCN(C(=O)Nc1cccnc1OC)C1CC1 | -6.66 | 15.6 | -6.43 | 15.2 | 5.24 | -3.2 | 7.6 | 5.42 | 4.85 | 19.5 | -9.65 |
| CCC(=O)Nc1ccc2c(c1)CN(C(=O)c1ccco1)CC2 | -1.48 | 15.6 | 8.06 | -13 | -1.48 | -1.94 | 9.4 | 33.1 | 3.17 | 14.1 | -8.67 |
| Cc1noc(C)c1CN1CCN(C(=O)Cn2cncn2)CC1 | -5.62 | 5.41 | -0.877 | 5 | 2.83 | 3.72 | -5.24 | -2.96 | 2.15 | 11.1 | -4.36 |
| Cc1nc([C@@H]2C[C@@H]3CCN(C(=O)c4ccnnc4)C[C@H]3O2)sc1C | -3.66 | 18.2 | -2.5 | -0.581 | 5.42 | 1.94 | 14.4 | 16.5 | 4.23 | 16.7 | -7.55 |
